Assay [1] can be described thus: binders of probe aFSTL3 on microarray, primary screen, stem cell growth factor project, biochemical, small-molecule microarray, fluorescence 635/667 (AID 1064).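 Note: measures binding of the biotinylated anti-FSTL3 antibody to printed compounds.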 The settings on record: higher = more signal.
A short description of assay [2]: binders from COS7 lysate, DM2A8 probe, primary screen, torsin A project, cell lysate, small-molecule microarray, fluorescence 635/667 (AID 1065). Conditions: higher = more signal, COS7 lysate expressing mutant human TOR1A.
Assay [3] in a line: binders of probe aFGF2 on microarray, primary screen, stem cell growth factor project, biochemical, small-molecule microarray, fluorescence 635/667 (AID 1067).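 Note: measures binding of biotinylated aFGF2 protein to printed compounds on slides; z-score merges feature fluorescence and signal-to-noise across triplicate slides.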 The settings on record: higher = more signal.
A short description of assay [4]: binders of probe aFGF10 on microarray, primary screen, stem cell growth factor project, biochemical, small-molecule microarray, fluorescence 635/667 (AID 1071).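 Note: score merges 667 nm spot intensity and signal to noise from triplicate slides.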 The settings on record: higher = more signal.
For assay [5], the target named is Neurogenic locus notch homolog protein 2 (Homo sapiens) (UniProt Q04721). Description: Notch2 binders on small-molecule microarrays, primary screen, biochemical, small-molecule microarray, 635 nm fluorescence, stem cell growth factors (AID 1073). Conditions: Notch2 binding, higher = more signal.
Neurogenic locus notch homolog protein 2 (Homo sapiens), sequence (Q04721 whole entry, looked up, canonical isoform): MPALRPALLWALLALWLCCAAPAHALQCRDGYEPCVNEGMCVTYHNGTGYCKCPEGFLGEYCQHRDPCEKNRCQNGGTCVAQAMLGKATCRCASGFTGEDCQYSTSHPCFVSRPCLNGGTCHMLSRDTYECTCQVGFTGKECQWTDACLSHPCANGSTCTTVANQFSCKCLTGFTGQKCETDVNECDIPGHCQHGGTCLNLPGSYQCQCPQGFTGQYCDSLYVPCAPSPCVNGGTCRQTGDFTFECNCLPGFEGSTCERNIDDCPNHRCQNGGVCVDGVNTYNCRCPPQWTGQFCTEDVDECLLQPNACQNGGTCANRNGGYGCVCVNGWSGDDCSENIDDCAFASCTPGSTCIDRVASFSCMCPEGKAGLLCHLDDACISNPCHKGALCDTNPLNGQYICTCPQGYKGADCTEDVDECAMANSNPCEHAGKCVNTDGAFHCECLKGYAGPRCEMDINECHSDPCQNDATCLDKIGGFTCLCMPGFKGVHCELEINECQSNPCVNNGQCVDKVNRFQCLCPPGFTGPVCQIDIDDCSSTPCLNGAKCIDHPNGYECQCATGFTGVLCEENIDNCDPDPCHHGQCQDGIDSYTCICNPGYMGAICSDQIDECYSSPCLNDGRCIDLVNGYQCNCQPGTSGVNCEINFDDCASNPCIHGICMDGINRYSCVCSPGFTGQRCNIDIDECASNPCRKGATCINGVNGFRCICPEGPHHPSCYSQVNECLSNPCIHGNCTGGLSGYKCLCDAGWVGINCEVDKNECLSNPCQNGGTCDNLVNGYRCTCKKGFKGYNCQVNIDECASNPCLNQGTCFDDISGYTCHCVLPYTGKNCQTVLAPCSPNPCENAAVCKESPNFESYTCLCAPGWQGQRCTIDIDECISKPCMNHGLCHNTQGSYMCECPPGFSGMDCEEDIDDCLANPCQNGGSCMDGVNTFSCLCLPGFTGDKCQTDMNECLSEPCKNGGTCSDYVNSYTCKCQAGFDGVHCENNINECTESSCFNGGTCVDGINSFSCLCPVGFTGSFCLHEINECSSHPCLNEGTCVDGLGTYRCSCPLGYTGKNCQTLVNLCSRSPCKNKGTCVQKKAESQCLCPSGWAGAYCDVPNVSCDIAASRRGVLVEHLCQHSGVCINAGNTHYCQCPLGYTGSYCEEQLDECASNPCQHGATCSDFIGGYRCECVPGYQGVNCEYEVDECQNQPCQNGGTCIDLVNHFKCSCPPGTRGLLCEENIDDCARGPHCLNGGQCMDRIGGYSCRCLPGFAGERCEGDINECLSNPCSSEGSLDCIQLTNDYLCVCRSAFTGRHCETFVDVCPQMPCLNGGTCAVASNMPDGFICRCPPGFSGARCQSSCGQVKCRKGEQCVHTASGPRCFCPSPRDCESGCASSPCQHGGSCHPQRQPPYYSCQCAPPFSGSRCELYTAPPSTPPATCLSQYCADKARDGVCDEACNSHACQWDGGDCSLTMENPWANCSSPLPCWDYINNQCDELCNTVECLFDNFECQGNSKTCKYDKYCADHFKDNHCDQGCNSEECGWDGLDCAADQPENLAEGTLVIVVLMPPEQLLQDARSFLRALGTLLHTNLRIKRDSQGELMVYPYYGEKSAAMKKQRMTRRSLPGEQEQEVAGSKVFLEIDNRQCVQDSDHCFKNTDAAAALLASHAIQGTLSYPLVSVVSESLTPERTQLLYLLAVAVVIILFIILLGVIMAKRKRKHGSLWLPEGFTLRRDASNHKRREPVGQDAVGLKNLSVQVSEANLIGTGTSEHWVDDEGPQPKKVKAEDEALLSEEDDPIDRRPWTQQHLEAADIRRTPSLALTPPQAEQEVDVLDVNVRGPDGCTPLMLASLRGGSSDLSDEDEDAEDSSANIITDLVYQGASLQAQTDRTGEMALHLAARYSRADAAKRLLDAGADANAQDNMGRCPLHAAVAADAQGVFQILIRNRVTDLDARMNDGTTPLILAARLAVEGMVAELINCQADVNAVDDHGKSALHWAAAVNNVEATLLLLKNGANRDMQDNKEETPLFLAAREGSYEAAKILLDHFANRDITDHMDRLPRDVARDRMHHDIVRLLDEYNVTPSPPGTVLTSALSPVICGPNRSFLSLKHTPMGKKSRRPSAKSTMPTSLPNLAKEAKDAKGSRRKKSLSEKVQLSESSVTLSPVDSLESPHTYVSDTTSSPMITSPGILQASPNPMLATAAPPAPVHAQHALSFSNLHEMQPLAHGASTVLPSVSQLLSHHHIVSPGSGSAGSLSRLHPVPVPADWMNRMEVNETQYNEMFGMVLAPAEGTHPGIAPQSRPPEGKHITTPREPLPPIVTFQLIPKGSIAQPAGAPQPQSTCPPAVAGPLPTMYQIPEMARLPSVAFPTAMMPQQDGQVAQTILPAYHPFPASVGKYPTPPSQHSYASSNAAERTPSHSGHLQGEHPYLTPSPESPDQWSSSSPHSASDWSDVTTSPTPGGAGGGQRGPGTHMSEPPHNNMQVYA
Assay [6] has as its target Pro-neuregulin-1, membrane-bound isoform (Homo sapiens) (UniProt Q02297). Description: NRG1 binders on small-molecule microarrays, primary screen, psychiatric disease protein project, biochemical, small-molecule microarray, fluorescence 635/667 (AID 1075).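 Note: score combines 667 nm spot fluorescence with signal to noise.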 Conditions: NRG1 binding, 635 nm fluorescence, higher = more signal.
The subject of assay [7] is Neuregulin-1 EGF-like domain. Description: binders of neuregulin-1 EGF-like domain, primary screen, biochemical, small-molecule microarray, 635 nm fluorescence (AID 1081).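 Note: binding of the protein to compounds printed on small-molecule microarray slides.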 The settings on record: small-molecule microarray binding, higher = more signal.
A short description of assay [8]: FRG1 promoter luciferase signal modulators, primary screen, FRG1 inhibition for FSHD, cell-based, C2C12 myotubes, firefly/Renilla luciferase, luminescence (AID 1084). Conditions: higher = more signal, called active from +8 up or from −8 down.
Assay [9] is described as follows: binders of probe aFST on microarray, primary screen, stem cell growth factor project, biochemical, small-molecule microarray, fluorescence 635/667 (AID 1086).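 Note: score merges 667 nm fluorescence with signal-to-noise of each printed compound spot.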 The settings on record: higher = more signal.
Assay [10] in a line: binders of probe aHhip on microarray, primary screen, stem cell growth factor project, biochemical, small-molecule microarray, fluorescence 635/667 (AID 1087).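 Note: score merges spot fluorescence at 667nm with spot signal to noise ratio.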 The settings on record: higher = more signal.

Structures are written as SMILES. Calls of active or inactive are those of the source.

Pro-neuregulin-1, membrane-bound isoform (Homo sapiens), sequence (Q02297 whole entry, looked up, the tested form may be a part, canonical isoform): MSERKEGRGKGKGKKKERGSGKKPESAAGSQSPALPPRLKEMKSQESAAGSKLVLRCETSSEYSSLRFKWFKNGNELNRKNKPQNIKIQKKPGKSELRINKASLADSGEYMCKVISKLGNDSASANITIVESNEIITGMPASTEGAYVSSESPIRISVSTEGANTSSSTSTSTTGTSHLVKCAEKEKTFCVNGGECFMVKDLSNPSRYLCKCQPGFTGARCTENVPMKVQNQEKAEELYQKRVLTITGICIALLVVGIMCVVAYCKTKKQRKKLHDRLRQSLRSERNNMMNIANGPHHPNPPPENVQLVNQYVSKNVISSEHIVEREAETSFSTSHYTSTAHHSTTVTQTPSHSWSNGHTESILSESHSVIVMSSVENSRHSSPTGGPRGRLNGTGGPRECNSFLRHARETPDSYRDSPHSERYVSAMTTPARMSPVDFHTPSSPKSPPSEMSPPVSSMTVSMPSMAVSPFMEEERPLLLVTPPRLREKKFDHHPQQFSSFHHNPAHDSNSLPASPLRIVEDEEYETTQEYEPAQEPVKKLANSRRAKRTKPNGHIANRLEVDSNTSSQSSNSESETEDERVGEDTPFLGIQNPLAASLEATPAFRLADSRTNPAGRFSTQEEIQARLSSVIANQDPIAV

For the compound `O=C1NC(=O)C2C1C=CC(C(O)c1ccco1)N2Nc1ccc(Cl)cc1Cl` (stereo not given), the composite z-score was 0.388 in assay [1]; -0.13 in [2]; -0.0375 in assay [3]; -0.0728 in assay [4]; 0.42 in assay [5]; 0.825 in assay [6]. Further, the figures for the composite z-score in assay [7], in assay [9] and in [10] were 1.24, 0.549 and -0.126, respectively. For the same compound, the z-score in assay [8] is 1.62 (inactive).
Regarding `C=CCC(OC(C)=O)[C@@H]1[C@@H](N(Cc2cccc3ccccc23)C(=O)Cc2ccc(F)cc2)c2cc(OCCCO)ccc2N1C(=O)c1ccc2ccccc2c1` (stereo not given in full), the composite z-score in assay [1] was -0.0968; in assay [2], -0.0168; in assay [3], -0.0925; in assay [4], 0.0597; in [5], -0.108; in assay [6] it was -0.398. Besides, the composite z-score is -0.691 in assay [7], -0.0779 in assay [9] and 0.0722 in [10]. Moreover, in assay [8], the z-score was -1.72 (inactive).
In the case of `CCCCC[C@H]1OC[C@@]23C=C(Br)[C@@H](CC12)[C@@]1(CO1)C3=O` (stereo not given in full), the composite z-score in assay [1] is -0.41; in assay [2] it was 0.878; in assay [3] it was -0.2; in assay [4], -0.112; in assay [5] it was -0.308; in [6], -0.556. Also, the composite z-score is -0.497 in assay [7], -0.252 in assay [9] and -0.132 in assay [10]. The z-score in assay [8] was 0.201 (inactive).
Regarding `CCCC=C(CCC)[C@@H](NS(=O)(=O)CC12CCC(CC1=O)C2(C)C)c1ccc(C(=O)OC)cc1` (stereo not given in full), the composite z-score in assay [1] is -0.126; in assay [2] it was 0.645; in assay [3], 0.291; in assay [4], 0.375; in assay [5], 0.621; in assay [6] it was 0.128. For the same compound, the composite z-score in assay [7] is 1.09; in assay [9], 0.974; in [10], 0.274. In [8], the z-score was 2.86 (inactive).
In the case of `CN(C)C(=O)[C@]1(Cc2ccccc2CN=[N+]=[N-])N=C(c2ccc(OCCCO)cc2)O[C@@H]1c1ccccc1`, the composite z-score in assay [1] is 0.168; in [2] it was -0.242; in assay [3] it was 0.0577; in assay [4] it was 0.863; in [5], 0.666; in assay [6], 1.62. Moreover, the results for the composite z-score in assay [7], in assay [9] and in assay [10] were 0.96, 0.694 and -0.0618, respectively. In addition, the z-score in [8] was -3.49 (inactive).
In the case of `Cc1ccc(S[C@]2(C(=O)NCCN3CCOCC3)CC(=O)N(Cc3ccccc3Cl)[C@@H]2c2ccc(CO)cc2I)cc1`, the composite z-score is 0.75 in assay [1]; 1.78 in assay [2]; 0.0027 in [3]; -0.142 in assay [4]; -0.675 in [5]; 1.15 in [6]. In addition, the results for the composite z-score in assay [7], in [9] and in assay [10] were 1.04, -0.387 and 0.302, respectively. In [8], the z-score is -2.03 (inactive).
Take `CCCC[C@@H](O)C1=C(COc2ccccc2)C[C@H]2C(=O)N(Cc3ccccc3)C(=O)[C@H]2[C@H]1CO`: the composite z-score is -0.123 in assay [1]; 0.195 in assay [2]; -0.147 in assay [3]; 0.479 in assay [4]; 0.339 in assay [5]; 1.01 in assay [6]. Also, the composite z-score in [7] is 0.426; in assay [9] it was -0.0226; in assay [10], -0.449. The z-score in assay [8] is -0.791 (inactive).
`CC(C)C(CO)N1C(=O)[C@@H]2C3C(=O)OCCC/C=C\[C@H]3OC23C=CCN(c2ccc4ccccc4c2)C(=O)[C@@H]13` (stereo not given in full): the composite z-score in [1] was -0.08; in assay [2] it was -0.623; in [3] it was -0.076; in [4], -0.12; in [5], -1; in [6], 0.99. In addition, the composite z-score in assay [7] is 1.48; in [9], -0.412; in assay [10], 0.176. Also, the z-score in assay [8] is 0.759 (inactive).
`CC(=O)NCCCC[C@@H]1NC(=O)[C@@H]2C[C@H](C(=O)NCCCCCN)[C@H](c3cccc(OCCO)c3)N2C1=O`: the composite z-score in assay [1] is -0.0173; in assay [2], 1.92; in assay [3], 0.0322; in assay [4], 0.742; in assay [5] it was 0.542; in assay [6], 1.7. For the same compound, the composite z-score in assay [7] was 1.01; in [9], 0.268; in assay [10] it was -0.245. The z-score in assay [8] is 0.301 (inactive).
Take `CCOC(=O)C[C@H]1[C@H](OC(=O)Cc2ccc3c(c2)OCO3)[C@@H](NC(=O)C2CCCCC2)c2cc(OCCCO)ccc2N1C(=O)c1ccccc1`: the composite z-score in assay [1] is 0.0113; in assay [2], -0.155; in assay [3], -0.112; in assay [4], 0.117; in assay [5], 0.0925; in [6] it was -0.127. Further, the composite z-score in assay [7] is 0.65; in [9], -0.0611; in assay [10] it was -0.0994. Further, in [8], the z-score is -1.14 (inactive).
For `C[N+](C)(C)CCCCCCNC(=O)[C@@H]1C[C@@H]2C(=O)N3CCC[C@H]3C(=O)N2[C@@H]1c1ccc(O)cc1`, the composite z-score in assay [1] was -0.138; in assay [2] it was 1.74; in [3], -0.0788; in [4] it was 0.571; in [5], 0.43; in assay [6] it was 0.317. The composite z-score in [7] turned out to be 1.34; in assay [9] it was 0.648; in assay [10], 0.21. Moreover, the z-score in assay [8] was 3.36 (inactive).
With `[N-]=[N+]=Nc1ccccc1C[C@@]1(C(=O)N2CCOCC2)N=C(c2ccc(OCCCO)cc2)O[C@@H]1c1ccccc1`, the composite z-score in [1] was -0.4; in [2] it was -0.121; in assay [3], 0.0324; in assay [4], 1.11; in assay [5], 1.3; in assay [6], 1.06. In addition, the composite z-score in assay [7] was 1.18; in assay [9], 1.71; in assay [10], -0.112. Besides, the z-score in [8] was -3.93 (inactive).
`CO[C@H]1O[C@H](CO)[C@@H](OC(=O)Nc2ccccc2)[C@H](OC(=O)c2cc3ccccc3[nH]2)[C@H]1OC(=O)c1cc2ccccc2[nH]1`: the composite z-score worked out at 0.731 in assay [1]; 0.0889 in [2]; 0.0336 in assay [3]; 0.886 in [4]; 0.518 in [5]; 1.18 in [6]. The composite z-score in [7] was 0.495; in assay [9], 0.219; in assay [10], -0.0994. Besides, in assay [8], the z-score was -0.542 (inactive).
As to `CCCNC(=O)[C@@]1(C)c2ccccc2C(=O)N(c2ccc(C)cn2)[C@H]1c1ccc(CO)cc1`, the composite z-score in [1] was 0.294; in assay [2], 0.0231; in assay [3], -0.0692; in assay [4], -0.281; in [5], 0.0657; in assay [6], 0.638. In addition, the composite z-score is 0.781 in assay [7], -0.215 in assay [9] and -0.219 in assay [10]. Also, the z-score in [8] was 0.683 (inactive).
For `CCOc1cc(C(O)C2C=CC3C(=O)NC(=O)C3N2Nc2ccc(Cl)cc2Cl)ccc1O` (stereo not given), the composite z-score in [1] was 0.0596; in assay [2], -0.565; in [3], 0.042; in assay [4], -0.246; in assay [5] it was -0.463; in [6], -0.226. Besides, the composite z-score in assay [7] is -0.885; in assay [9], 0.0054; in assay [10], -0.297. In addition, the z-score in [8] was 0.59 (inactive).
Regarding `C=C(COC)/C(=C/C[C@H](OC(=O)c1ccncc1)c1ccc(CO)o1)c1cnc2ccccc2c1`, the composite z-score in [1] is 0.138; in assay [2] it was 0.47; in [3] it was -0.124; in assay [4], 0.741; in assay [5], 1.21; in [6] it was 0.98. Further, the composite z-score in [7] is 1.14; in assay [9] it was -0.0236; in assay [10], -0.113. The z-score in assay [8] was 1.29 (inactive).

The values are drawn from PubChem BioAssay.
